PubChem BioAssay (Tox21)
Inconclusive results are not listed. The source made the active and inactive calls. Unless noted, the call rests on the fitted dose curve.

How the values were obtained:
[1] = qHTS assay to identify small molecule agonists of the vitamin D receptor (VDR) signaling pathway - cell viability counter screen (AID 743224; active means well fitted curve in the direction sought with a large enough effect in the repeat runs; an effect the other way counts as inactive or inconclusive; further: nearly all actives have a fitted effect of over 50% in size); conditions: VDR-bla HEK293T viability, CellTiter-Glo luminescence, 16 h; series mostly up to 62.6 µM
In short: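 VDR-bla cells, 4 h after plating, exposed to compounds for 16 h at 37C; viability then read in the same wells as CellTiter-Glo luminescence after 30 min at room temperature, following the bla FRET read.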

[2] = qHTS assay to identify small molecule antagonists of the vitamin D receptor (VDR) signaling pathway - cell viability counter screen (AID 743225; active means well fitted curve in the direction sought with a large enough effect in the repeat runs; an effect the other way counts as inactive or inconclusive; further: nearly all actives have a fitted effect of over 50% in size); conditions: VDR-bla HEK293T viability, CellTiter-Glo luminescence, 16 h; series mostly up to 61 µM
In short: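 Same-well multiplex: following 16 h treatment of HEK 293T cells carrying a UAS-driven beta-lactamase reporter with compound and agonist (3 nM final), and a 2 h FRET substrate step, CellTiter-Glo was added and luminescence read after 30 min.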

[3] = qHTS assay to identify small molecule agonists of the NFkB signaling pathway (AID 1159509; active means well fitted curve in the direction sought with a large enough effect in the signal ratio in the repeat runs, not every such curve was filed as active; the % refers to the signal ratio); conditions: NFkB-bla ME-180 cells, beta-lactamase FRET ratio, 5 h; series mostly up to 61 µM
In short: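 ME-180 NFkB-bla, 2,000 cells/well, overnight plating; cpd pinned in DMSO, 5 h 37 C; B/G FRET substrate 1.5 h RT; ex 405, em 460/530 nm.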

[4] = qHTS assay to identify small molecule agonists of the NFkB signaling pathway - cell viability counter screen (AID 1159515); conditions: NFkB-bla ME-180 viability, CellTiter-Glo luminescence, 5 h; series mostly up to 61 µM; further: nearly all actives have a fitted effect of over 55% in size
In short: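 NFkB-bla ME-180 cells, 2,000/well, plated overnight at 37 C; compound added for 5 hr at 37 C. Viability read in the same wells as the bla reporter, by CellTiter-Glo luminescence after 30 min at room temperature.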

[5] = qHTS assay to identify small molecule agonists of the endoplasmic reticulum stress response signaling pathway (AID 1159516; active means well fitted activation curve with a large enough effect in the signal ratio in the repeat runs, not every such curve was filed as active; the % refers to the signal ratio); conditions: ESRE-bla HeLa, ER stress beta-lactamase reporter, 5 h; series mostly up to 61 µM
In short: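 CellSensor ESRE-bla HeLa cells, 1,500 per well, plated overnight, then exposed to compounds for 5 hr at 37 C. Beta-lactamase reporter read with LiveBLAzer B/G FRET substrate after 2 hr at room temperature, 405 nm excitation, 460 and 530 nm emission.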

[6] = qHTS assay to identify small molecule agonists of the endoplasmic reticulum stress response signaling pathway - cell viability counter screen (AID 1159517); conditions: ESRE-bla HeLa viability, CellTiter-Glo luminescence, 5 h; series mostly up to 61 µM;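 further: HeLa cells carrying an ER stress response element beta-lactamase reporter; nearly all actives have a fitted effect of over 50% in size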
In short: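 CellTiter-Glo was added to wells already read for beta-lactamase FRET, and luminescence was recorded 30 min later. Cells: ESRE-bla HeLa, 1,500 per well, compound exposure 5 hr at 37 C.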

[7] = qHTS assay to identify small molecule antagonists of the retinoid-related orphan receptor gamma (ROR-gamma) signaling pathway - cell viability counter screen (AID 1159520; active means well fitted curve in the direction sought with a large enough effect in the repeat runs; an effect the other way counts as inactive or inconclusive; further: nearly all actives have a fitted effect of over 50% in size); conditions: Tet-on RORgamma CHO cells viability, ATP luminescence, 16 h; series mostly up to 92.4 µM
In short: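 Tet-on ROR gamma CHO cells (1,000/well) were plated 4 hr, given compounds in DMSO for 2 hr at 37 C, then induced with 1 uM final doxycycline for 16 hr. Viability was read as ATP by CellTiter-Glo luminescence after 30 min.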

[8] = target: Nuclear receptor ROR-gamma (Homo sapiens) (UniProt P51449); test: qHTS assay to identify small molecule antagonists of the retinoid-related orphan receptor gamma (ROR-gamma) signaling pathway (AID 1159521; active means well fitted curve in the direction sought with a large enough effect in the repeat runs; an effect the other way counts as inactive or inconclusive); conditions: Tet-on RORgamma CHO cells, RORE-luciferase, 16 h; series mostly up to 92.4 µM
In short: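 Inducible-expression reporter assay: doxycycline (1 uM final) switched on RORγ in CHO cells bearing a ROR response element-luciferase construct, with test compounds present from 2 h beforehand. Decreased luminescence after 16 h defined antagonist activity.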

[9] = qHTS assay to identify small molecule agonists of the AP-1 signaling pathway - cell viability counter screen (AID 1159525); conditions: ME-180 AP-1-bla cells viability, ATP luminescence, 5 h; series mostly up to 76.8 µM; further: nearly all actives have a fitted effect of over 55% in size
In short: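 ME-180 AP-1-bla, 2500 cells/well, Opti-MEM + 0.5% dialyzed FBS; overnight 37 °C; cpd 15-pt titration, 5 h 37 °C; CellTiter-Glo 30 min RT; luminescence read; normalised to TOAB and DMSO controls.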

[10] = qHTS assay to identify small molecule agonists of the AP-1 signaling pathway (AID 1159526); conditions: ME-180 (cervical carcinoma) AP-1-bla reporter, beta-lactamase FRET ratio, 5 h; series mostly up to 76.8 µM

Measured: Potency

CC(C)N(Cc1ccccc1)C(=O)C(C)(C)C
inactive: all assays above

O=C/C=C/c1ccco1
inactive: all assays above

CC(C)(O)C(Cl)(Cl)Cl
not listed: [1]
inactive: all other assays above

CCCCS(=O)(=O)Cl
inactive: all assays above

N[C@@H](Cc1ccc(Oc2cc(I)c(O)c(I)c2)c(I)c1)C(=O)O
inactive: all assays above

O=C(O)CBr
inactive: all assays above

CCOP(=O)(CN(CCO)CCO)OCC
inactive: all assays above

NC(=O)OCCCc1ccccc1
inactive: all assays above

ClC(Cl)(Cl)Cl
inactive: all assays above

ClCC1CO1 (configuration not stated)
not listed: [8]
inactive: all other assays above

CN(CCO)CCO
inactive: all assays above

C=CCC1(C(C)CC)C(=O)NC(=O)NC1=O (configuration not stated)
inactive: all assays above

CCC(C)(C#N)N=NC(C)(C#N)CC (configuration not stated)
inactive: all assays above

CC(C)(C)C(=O)Cl
inactive: all assays above

C(COCC1CO1)OCC1CO1 (configuration not stated)
not listed: [1]
inactive: all other assays above

O=C(O)C(F)(F)C(F)(F)C(F)(F)C(F)(F)C(F)(F)C(F)(F)F
inactive: all assays above

CN(C)C(=O)Oc1cc(OC(=O)N(C)C)cc(C(O)CNC(C)(C)C)c1 (configuration not stated)
inactive: all assays above
